Where “and” joins values, the source holds several entries; their conditions need not be identical. Equal values may be shown once. Out of some 5,500 compounds screened, about 2,000 (36%) were called active. Another 18% or so got no clear call; they are omitted. Rule as the data show it: active = normalized growth mostly below about 0.91 (no sharp cut-off); inconclusive = no clear call, values can overlap the other calls; inactive = mostly above about 0.92. Some of the results follow.
Assay: chemical genetic growth profiling, strain panel (AID 1159580);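 also: tested at 20 µM; growth read once vehicle control cultures reached saturation at 30 °C; 1 = growth at the plate median or of vehicle wells; lower values mean less growth of the strain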
Details: S. cerevisiae deletion strains, growth OD

Measured: normalized growth

O=C(O)c1cccnc1C(=O)O
inactive: locus YAL013W, strain DEP1, stronger effect = lower value 1.01 and 1.02 | locus YAL021C, strain ccr4, stronger effect = lower value 1.02 | locus YAL026C, strain drs2, stronger effect = lower value 1 | locus YAL030W, strain snc1, stronger effect = lower value 0.999 | locus YAL040C, strain CLN3, stronger effect = lower value 1.05 | locus YBL061C, strain skt5, stronger effect = lower value 1 | locus YBR009C, strain hhf1, stronger effect = lower value 1.03 | locus YBR021W, strain FUR4, stronger effect = lower value 1.03 | locus YBR023C, strain chs3, stronger effect = lower value 0.996 | locus YBR171W, strain sec66, stronger effect = lower value 0.992 | locus YBR229C, strain ROT2, stronger effect = lower value 1.03 | locus YBR231C, strain swc5, stronger effect = lower value 1.04 | locus YBR279W, strain paf1, stronger effect = lower value 0.998 | locus YCL011C, strain gbp2, stronger effect = lower value 1.02 | locus YCL016C, strain dcc1, stronger effect = lower value 1.01 | locus YCL029C, strain bik1, stronger effect = lower value 0.991 | locus YCL061C, strain MRC1 (second series), stronger effect = lower value 1 | locus YCL069W, strain vba3, stronger effect = lower value 1 | locus YCR088W, strain abp1, stronger effect = lower value 0.99 | locus YDL005C, strain med2, stronger effect = lower value 0.98 | locus YDL035C, strain GPR1, stronger effect = lower value 1.03 | locus YDL040C, strain nat1, stronger effect = lower value 0.985 | locus YDL074C, strain BRE1, stronger effect = lower value 1.07 | locus YDL101C, strain DUN1, stronger effect = lower value 1.04 | locus YDL134C, strain PPH21, stronger effect = lower value 1.03 | locus YDL185W, strain tfp1, stronger effect = lower value 0.976 | locus YDL192W, strain arf1, stronger effect = lower value 1 | locus YDR001C, strain nth1, stronger effect = lower value 0.99 | locus YDR069C, strain doa4, stronger effect = lower value 1 | locus YDR101C, strain arx1, stronger effect = lower value 0.997 | locus YDR137W, strain rgp1, stronger effect = lower value 1.01 | locus YDR150W, strain NUM1, stronger effect = lower value 1.02 | locus YDR159W, strain sac3, stronger effect = lower value 0.986 | locus YDR162C, strain NBP2, stronger effect = lower value 1.02 | locus YDR195W, strain ref2 1.05 | locus YDR297W, strain sur2, stronger effect = lower value 1 | locus YDR318W, strain mcm21, stronger effect = lower value 0.997 | locus YDR334W, strain swr1, stronger effect = lower value 0.979 | locus YDR335W, strain msn5, stronger effect = lower value 1 | locus YDR363W, strain ESC2, stronger effect = lower value 1.04 | locus YDR388W, stronger effect = lower value 0.986 | locus YDR392W, strain spt3, stronger effect = lower value 0.984 | locus YDR502C, strain sam2, stronger effect = lower value 1.01 | locus YEL003W, strain gim4, stronger effect = lower value 0.995 | locus YEL037C, strain rad23, stronger effect = lower value 0.989 | locus YEL061C, strain CIN8 (second series), stronger effect = lower value 0.979 | locus YEL061C, strain CIN8, stronger effect = lower value 1.02 | locus YER002W, strain NOP16, stronger effect = lower value 0.994 | locus YER015W, strain faa2, stronger effect = lower value 1.01 | locus YER016W, strain bim1, stronger effect = lower value 0.967 | locus YER110C, stronger effect = lower value 1 | locus YER111C, strain swi4, stronger effect = lower value 0.986 | locus YER155C, strain BEM2 (second series), stronger effect = lower value 1.05 | locus YER155C, strain BEM2, stronger effect = lower value 1.01 | locus YER167W, strain BCK2, stronger effect = lower value 1.02 | locus YFR010W, strain ubp6, stronger effect = lower value 1.03 | locus YGL078C, strain dbp3, stronger effect = lower value 0.983 | locus YGL086W, strain mad1, stronger effect = lower value 1.01 | locus YGL167C, strain pmr1, stronger effect = lower value 1 | locus YGL173C, strain kem1, stronger effect = lower value 1 | locus YGL227W, strain vid30, stronger effect = lower value 0.972 | locus YGL240W, strain doc1, stronger effect = lower value 1.01 | locus YGL248W, strain PDE1, stronger effect = lower value 1.03 | locus YGL253W, strain hxk2, stronger effect = lower value 1.01 | locus YGR078C, strain PAC10, stronger effect = lower value 1.01 | locus YGR135W, strain pre9, stronger effect = lower value 1.01 | locus YGR229C, strain SMI1, stronger effect = lower value 1.04 | locus YGR252W, strain gcn5, stronger effect = lower value 0.938 | locus YHR013C, strain ard1, stronger effect = lower value 1 | locus YHR027C, strain rpn1, stronger effect = lower value 1.02 | locus YHR030C, strain SLT2, stronger effect = lower value 1.02 and 0.992 | locus YHR079C, strain IRE1 (second series), stronger effect = lower value 0.981 | locus YHR079C, strain IRE1, stronger effect = lower value 1 | locus YHR094C, strain hxt1, stronger effect = lower value 0.983 | locus YHR129C, strain ARP1, stronger effect = lower value 1.01 | locus YHR142W, strain chs7, stronger effect = lower value 1.02 | locus YHR200W, strain rpn10, stronger effect = lower value 0.984 | locus YIL066C, strain RNR3, stronger effect = lower value 1.05 | locus YIL073C, strain SPO22, stronger effect = lower value 1.01 | locus YIL125W, strain kgd1, stronger effect = lower value 0.971 | locus YIR030C, strain dcg1, stronger effect = lower value 0.998 | locus YJL092W, strain hpr5, stronger effect = lower value 0.99 | locus YJL095W, strain BCK1 (second series), stronger effect = lower value 1.01 | locus YJL095W, strain BCK1, stronger effect = lower value 1.07 and 0.998 | locus YJL115W, strain asf1, stronger effect = lower value 0.984 | locus YJL129C, strain trk1, stronger effect = lower value 0.986 | locus YJL134W, strain LCB3, stronger effect = lower value 1.01 | locus YJL154C, strain vps35, stronger effect = lower value 0.998 | locus YJL164C, strain tpk1, stronger effect = lower value 1.03 | locus YJL166W, strain qcr8, stronger effect = lower value 1.03 | locus YJL168C, strain set2, stronger effect = lower value 0.978 | locus YJL187C, strain SWE1 (second series), stronger effect = lower value 1.05 | locus YJL187C, strain SWE1, stronger effect = lower value 1 | locus YJR043C, strain POL32, stronger effect = lower value 1.02

— PubChem BioAssay AID1159580 (chemical genetic matrix, 2015)
